# Compound activity deposited in PubChem BioAssay by several laboratories.
# Compounds with a hit are over-represented: about 1.9% of the library has one in this group of screens.
# Efa HMGR inh: inhibitors of class II HMG-CoA reductase from Enterococcus faecalis; purified E. faecalis HMGR, NADPH absorbance 340 nm kinetic; 0.41% of 190,000 active; inhibition, % at 10 µM;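 active = inhibition above a set limit, the median over all tested compounds plus 3 SD, cut at about 9.5% in these data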;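 also: enzyme runs in reverse so mevalonate oxidation gives rising NADPH absorbance; 0% = complete reaction with DMSO and 100% = background rate lacking mevalonate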
# m-calpain inh: inhibitors of pig calpain II; purified calpain II, fluorogenic peptide substrate, 30 min; AID 1236; inhibition, % at 16 µM; 0.37% of 220,000 active;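 active = inhibition above about 50%, limit read from the data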
# EP2 modulator: modulators of human EP2 prostaglandin E2 receptor. 0.83% of 260,000 active. induction, % at 25 µM. P43116. EP2-expressing cells, cAMP HTRF FRET, PGE2 co-stimulation;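 active = compounds whose cAMP rise, as percent of the full-agonist control response, exceeds 60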;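 also: rat C6 glioma line stably carrying human EP2 under a CMV promoter; the protocol text gives 20 µM as final concentration; 100% = response of wells given 1 µM PGE2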
# Target sequence (P43116 whole entry, looked up): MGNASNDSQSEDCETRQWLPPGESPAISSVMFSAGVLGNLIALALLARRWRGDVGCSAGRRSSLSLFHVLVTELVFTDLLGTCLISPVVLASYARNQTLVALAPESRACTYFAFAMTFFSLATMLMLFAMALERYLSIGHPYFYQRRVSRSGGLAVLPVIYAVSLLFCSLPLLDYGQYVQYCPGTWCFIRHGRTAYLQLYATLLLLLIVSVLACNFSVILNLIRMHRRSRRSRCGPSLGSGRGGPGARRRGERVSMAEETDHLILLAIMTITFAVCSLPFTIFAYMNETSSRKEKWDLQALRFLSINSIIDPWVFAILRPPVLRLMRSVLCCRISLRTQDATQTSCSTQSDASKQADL
# EP2 antag: inhibitors of human EP2 prostaglandin E2 receptor; C6 glioma cells expressing human EP2, cAMP TR-FRET; cells stimulated with saturating PGE2; 0.52% of 260,000 active; inhibition, % at 25 µM;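 active = percent inhibition above 40 after rounding to a whole number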;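 also: rat C6 glioma host cells with rolipram phosphodiesterase inhibitor present; the protocol text gives 20 µM as final concentration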
# Furin inhibitor: human furin inhibition; P09958; purified furin, fluorogenic substrate cleavage; inhibition, % at 20 µM or 30 µM; 0.061% of 220,000 active; in the data active = inhibition above about 25%
# The depositor's hits bear a star; · = not tested or not shown; ! = repeats disagree.
SMILES,Efa HMGR inh,m-calpain inh,EP2 modulator,EP2 antag,Furin inhibitor
CSc1cnn(-c2ccccc2)c(=O)c1SC,1,-21,3,42*,-9
COc1cc(/C=C2/SC(=S)NC2=O)ccc1OS(=O)(=O)c1ccc(C)cc1,1,63*,-59,6,-3
O=C(O)c1ccc(NC(=S)NC(=O)c2ccc(-c3ccccc3)cc2)cc1,0,-92,-89,66*,-26
CCCNCc1cc(OC)c(OCc2ccccc2)cc1Br,19*,20,-13,9,-10
Cc1ccc2nc(N3C(=O)C(O)=C(C(=O)c4ccc(C)o4)C3c3ccc(O)cc3)sc2c1 (stereo not drawn),·,·,-8,49*,·
CCC(Sc1nc2ccccc2[nH]1)C(=O)Nc1cc(C)on1 (stereo not drawn),-1,17,25,15,-14
O=C(CN1CCC(O)(c2ccccc2)CC1)Nc1ccc(N2CCCC2)cc1,·,·,-46,8,·
Clc1ccc2c(c1)c1ccccc1n2CN1CCOCC1,-2,-34,13,7,-13
N#Cc1cnc(SCC(=O)NNC(=O)COc2ccccc2)nc1N,·,·,2,11,·
Cc1cc2ccccc2n2c(=O)n(CC(=O)N3CCC(C)CC3)nc12,·,·,-29,·,·
COC(c1ccccc1)c1nnc(CCC(=O)NCCC(C)C)o1 (stereo not drawn),16*,-1,12,7,-23
CCOc1cc(/C=C2\SC(=O)N=C2N)ccc1O,-2,2,-44,9,5
O=C1c2ccccc2C(=O)N1CCCCN1CCN(CCCCN2C(=O)c3ccccc3C2=O)CC1,·,·,·,·,26*
CCOC(=O)C1CCCN(Cc2c(Cl)cccc2Cl)C1 (stereo not drawn),-4,6,61*,1,-19
CCc1nnc(NC(=O)CSc2nc3ccc(C)cc3cc2C#N)s1,·,·,-21,9,·
COc1ccc(-n2c(=S)[nH]c3cc(C(=O)Nc4ccc(OC)c(OC)c4)ccc3c2=O)cc1,-5,60*,-1,2,-21
O=C(Nc1nc(COc2ccccc2)cs1)C12CC3CC(CC(C3)C1)C2,0,58*,30,4,-10
CC(C)(C)c1cc(NCc2ccccn2)n2ncc(-c3ccccc3)c2n1,·,-89,62*,5,-8
Cc1cc2cccc(C)c2nc1SCC(=O)c1ccccc1,·,·,69*,24,·
COc1ccc(C(=O)Nc2ccc(C(F)(F)F)n(C)c2=O)cc1,11*,-15,0,13,-12
CSc1ncnc2c1ncn2CC(=O)[C@@H]1CC[C@@H]2[C@H]3CCC4=CC(=O)CC[C@@]4(C)[C@@H]3CC[C@]21C,·,·,14,64*,·
CC1CN(Cc2c(O)ccc3c2oc(=O)c2ccccc23)CC(C)O1 (stereo not drawn),·,80*,-16,14,-6
CCn1c(SCC(=O)Nc2cccc(C(=O)O)c2)nnc1-c1ccco1,·,·,15,7,·
O=C(CN1CCc2ccccc2C1)Nc1ccc(N2CCCCC2)cc1,·,·,-126,7,·
O=C(Nc1ccc(Cl)c(C(F)(F)F)c1)NC1CC2CCCC(C1)N2C1CC1 (stereo not drawn),·,·,·,41*,-3
SMILES,Efa HMGR inh,m-calpain inh,EP2 modulator,EP2 antag,Furin inhibitor
COc1ccc(-c2cc(C(=O)NC(Cc3cc4ccccc4[nH]3)C(=O)O)c(C)o2)cc1OC (stereo not drawn),-7,52*,-29,6,-3
COc1ccc(Cc2ccc3[nH]c(=O)cc(C)c3c2)cc1S(=O)(=O)O,·,·,20,40*,·
COC(c1ccccc1)c1nnc(CCC(=O)NCc2ccc3ncccc3c2)o1 (stereo not drawn),-1,-21,35,9,-31
Cc1ccc(C(=O)c2cc3ccccc3o2)cc1,-2,6,19,14,-31
CCc1nn(CC(=O)NCCc2ccccc2OC)c(=O)c2cc3ccsc3n12,·,·,-29,·,·
CCOc1ccccc1NC(=O)CSc1nc(C)nc2sc(C)c(C)c12,·,·,73*,5,·
CSc1nc(-c2ccccc2)c2cc(Cl)ccc2n1,-5,-1,62*,7,-22
CCC(=O)Nc1ccc(Cl)c(NC(=S)NC(=O)c2cc3ccccc3o2)c1,-7,51*,-8,3,0
Cc1ccc(NC(=O)CSc2nnc(CN3CCOCC3)n2C)c(C)c1,·,·,-2,-1,·
CCOCCn1c(N2CC(C)CC(C)C2)nc2c1c(=O)[nH]c(=O)n2C (stereo not drawn),·,·,12,4,·
COc1ccc(-n2c(=S)[nH]c3cc(C(=O)Nc4cccc(C)c4)ccc3c2=O)cc1,1,17,-28,2,-11
CCOC(=O)c1c(NC(=O)CN2CCOCC2)sc2c1CCCC2,-4,-24,62*,3,-18
CC(=O)C(C(C)=O)c1c(Cl)c(O)c(O)c2c(C(=O)c3ccccc3)coc12,-4,-80,-27,57*,-18
CCCSc1nnc(NC(=O)c2sc3nc(-c4cccs4)ccc3c2N)s1,-3,-446,-34,8,-24
O=C(Nc1ccc(Cl)cc1)c1csc(-c2ccncc2)n1,3,11,-29,7,-16
O=C1CC(C(=O)Nc2cc(Cl)ccc2Cl)n2ncnc2N1 (stereo not drawn),-6,-3,27,10,-17
O=C(c1ccccn1)N1N=C2/C(=C/c3ccccc3)CCCC2C1c1ccccc1 (stereo not drawn),1,-6,53,10,-10
Cc1ccccc1CN1C2=NCCN2C(=O)C2=C1CCN(Cc1ccccc1)C2,·,·,15,49*,·
COc1ccccc1-n1c(SCC(=O)N2C(C)CCCC2C)nnc1-c1cccnc1 (stereo not drawn),·,·,-66,3,·
CCCCCn1c(N2CCN(c3cccc(Cl)c3)CC2)nc2c1c(=O)[nH]c(=O)n2C,-7,10,58,11,-26
O=C(Cn1nc(-c2ccc3c(c2)OCCO3)ccc1=O)Nc1ccc(N2CCOCC2)cc1,1,-20,-30,3,-20
CCCC(c1nnnn1C1CCCCC1)N(Cc1ccco1)Cc1cc2c(C)cc(C)cc2[nH]c1=O (stereo not drawn),·,·,69*,20,·
COc1ccc(OC)c(S(=O)(=O)Nc2ccc(Oc3ccccc3)cc2)c1,-5,28,5,6,-2
CC(C)N(Cc1nc(-c2ccc(Cl)cc2)no1)C(=O)CCCN1C(=O)c2ccccc2C1=O,-2,65*,11,12,4
Cc1nc(SCC(=O)NCc2ccco2)c2c3c(sc2n1)CCCC3,2,-20,1,17,-18
CC1=C(C#N)c2nc(N)c(C#N)c(C)c2/C1=C/c1cccc(F)c1,·,·,-87,27,·
CCC(CO)[n+]1c(C)cc(/C=C2\Sc3ccccc3N2Cc2ccccc2)cc1C (stereo not drawn),-6,-36,-7,10,29*
CCOC(=O)c1c(NC(=O)COc2cccc3c2CCN(CC)C3=O)sc2c1CCC2,2,-68,64*,11,-15
CC(=O)Nc1ccc(C(=O)CSc2nc(C3CC3)nc3ccccc23)cc1,·,·,36,25,·
CC1CCN(Cc2nc3c(c(=O)n(C)c(=O)n3C)n2Cc2c(F)cccc2Cl)CC1,·,·,·,·,-11
